Bioassay records from PubChem BioAssay.
AID inhibitor: activation induced cytidine deaminase inhibition; AID deamination FRET fluorescence, UDG-coupled, 4 h; actives 0.32% (n = 91,000); Potency, µM (doses to about 115 µM), most hits filed as inhibitors; Q9GZX7; AID 1347428; further: nearly all actives have a fitted effect of over 25% in size
Target sequence (Q9GZX7 whole entry, looked up): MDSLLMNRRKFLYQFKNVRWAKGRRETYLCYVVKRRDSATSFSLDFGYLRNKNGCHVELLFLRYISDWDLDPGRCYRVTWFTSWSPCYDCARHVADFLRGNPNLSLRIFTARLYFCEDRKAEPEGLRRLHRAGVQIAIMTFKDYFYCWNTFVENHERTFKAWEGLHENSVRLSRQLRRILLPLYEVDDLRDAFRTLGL
UDG counterscr: blocks uracil-DNA glycosylase in AID counter-screen. FRET deamination/UDG coupled assay, UDG read, 4 h. Potency, µM (top dose mostly 115 µM), hits mostly inhibitors. actives 0.14% (n = 91,000). AID 1347430; further: nearly all actives have a fitted effect of over 65% in size
Hits are given with their value; - = inactive; ? = inconclusive; ! = not confirmed by another sample. An excerpt weighted towards active compounds, which were near 0.47% of everything screened. The call rests on the fitted dose curve; in most records, active means well fitted curve in the direction sought with a large enough effect; inconclusive means small, poorly fitted or top-dose-only effect, or another doubt; inactive means no such curve, though single readings can be large; an effect the other way counts as inactive or inconclusive.

SMILES	AID inhibitor	UDG counterscr
CCOc1ccc(CN2CCC(N3CCOCC3)CC2)cc1	-	-
Cn1nc(-c2ccc(OCC(=O)N3CCOCC3)cc2)c2ccccc2c1=O	-	-
COc1ccc(N2C(=O)c3cc4occc4n3CC2(C)C(=O)NC2CCCCCC2)cc1OC (centres undefined)	-	-
O=C(O)CCCCCCCC(=O)O	-	-
COc1ccc2nc(Nc3nc(C)c(CCC(C)C)c(=O)[nH]3)nc(C)c2c1	-	-
CCOc1ccc(-n2c(C)nc3cc(C(=O)NCCC4=CCCCC4)ccc32)cc1	-	-
Cc1nc2ccccc2c(C)c1CC(=O)O	-	-
CCN1CCC(NC(=O)C2CCN(S(=O)(=O)c3ccccc3F)CC2)CC1	-	-
CCOc1ccc(NC(=O)CN(c2ccc(Cl)cc2C)S(=O)(=O)c2ccccc2)cc1	?	89µM
O=C(Cc1c[nH]c2ccccc12)N1CCN(C(=O)NC2CCCC2)CC1	-	-
COc1ccc(CNC(=O)C23CC4CC(CC(C4)C2)C3)cc1	-	-
CCNC(=O)N(Cc1nc(-c2ccc(C)cc2)no1)C1CCCCC1	-	-
CCc1ccc(Cn2nccc2NC(=O)c2nn(CC)c(=O)c3ccccc23)cc1	-	-
CCCCCc1ccc(-c2ccc(C3=CC(=O)C(CCC)CC3)cc2)cc1 (centres undefined)	-	-
Oc1ccc(NCc2ccccc2OCc2ccccc2)cc1	32µM	79µM
COc1ccc(C2=NC(c3ccncc3)=Nc3ccc(OC)cc3N2)cc1	-	-
COc1ccc(C2CC(=O)Nc3ccsc32)cc1OCC(N)=O (centres undefined)	-	-
COc1cccc(/C=C/c2nc(C#N)c(N3CCN(C(=O)c4ccco4)CC3)o2)c1	-	-
Cc1ccc(C(=O)Nc2ccc(S(=O)(=O)O)c3cc(S(=O)(=O)O)cc(S(=O)(=O)O)c23)cc1NC(=O)c1cccc(NC(=O)Nc2cccc(C(=O)Nc3cc(C(=O)Nc4ccc(S(=O)(=O)O)c5cc(S(=O)(=O)O)cc(S(=O)(=O)O)c45)ccc3C)c2)c1	7.1µM	-
COc1ccc(Nc2nc3ccccc3nc2NS(=O)(=O)c2ccc(Cl)cc2)cc1OC	79µM!	-
CCc1ccc(NS(=O)(=O)c2cc(-c3cnc(C4CC4)o3)ccc2C)cc1	-	-
C=Cc1ccc(Cn2c(=O)n(-c3ccccc3C)c(=O)c3c4c(sc32)CN(C(C)=O)CC4)cc1	?	-
COc1ccc(-c2noc(CSc3nnc(C)n3-c3ccc(F)cc3)n2)cc1	-	79µM
Cc1nc2c(-c3ccccc3)c(C)[nH]n2c(=O)c1Cc1ccc(C(C)C)cc1	-	79µM
CCOc1ccc(-c2noc(CSc3nnc(-c4ccccc4)n3-c3ccccc3)n2)cc1	-	-
SMILES	AID inhibitor	UDG counterscr
COc1ccc(OC)c(CN2CCCC(C(=O)N3CCCCCC3)C2)c1 (centres undefined)	-	-
O=C(CSc1nnc(-c2ccccc2Cl)o1)N1CCCc2ccccc21	28µM	-
Cc1nnc(SCC(=O)NC(C)C(C)C)s1 (centres undefined)	-	-
Cc1cccc(N(CC(=O)NCCc2ccccc2)S(=O)(=O)c2ccccc2)c1C	-	-
CCN(CCCNC(=O)c1cc2c(Cl)nc3ccccc3c2s1)Cc1ccccc1	?	-
CC(CN1CCCC1)OC(=O)c1ccc(C(C)(C)C)cc1 (centres undefined)	-	-
CCc1ccc2c(c1)NC(c1ccc(OC)cc1)=NC(c1ccncc1)=N2	?	89µM
CCC12CN3CC(CC)(CN(C1)C3c1ccc(O)c(OC)c1)C2O (centres undefined)	-	-
Cc1nc2c(C(=O)NCCc3ccccc3)c[nH]n2c(=O)c1Cc1ccc(F)cc1Cl	-	-
O=C(C1CC1)N(Cc1ccc2c(c1)CN(S(=O)(=O)c1ccc(F)c(F)c1)CCO2)c1ccccc1	?	89µM
O=C(COC(=O)c1cc(=O)c2ccccc2o1)NC1CCCCCC1	-	-
Cc1ccc(-c2ccc3c(N)c(C(=O)Nc4ccccc4)sc3n2)cc1	-	-
N#Cc1c(N)n[nH]c1CCCNC(=O)c1ccccc1Nc1cccc(C(F)(F)F)c1	-	-
COc1ccc(-c2nn(-c3ccccc3)cc2C2NC(=O)NC(C)=C2C(=O)OC(C)C)cc1OC (centres undefined)	?	-
Cc1ccc(NC(=O)c2c(C)nc3sc(C(=O)Nc4ccc(F)cc4)c(N)c3c2-c2ccccc2Cl)c(C)c1	-	-
COc1cc2c(=O)c(C(=O)c3ccc(C)c(C)c3)cn(Cc3ccc(F)cc3)c2cc1OC	45µM	-
COc1cccc(/C=C(\C#N)c2nc3ccccc3c(=O)[nH]2)c1OC	-	-
CC(C)CC(NC(=O)C1CCCCC1)C(=O)O (centres undefined)	-	-
COc1c(Cl)cc(C(=O)N(Cc2ccc(C)o2)C2CCS(=O)(=O)C2)cc1Cl (centres undefined)	-	89µM
Cc1ccc(CNC(=O)c2c[nH]n3c(=O)c(Cc4ccc(F)cc4Cl)c(C)nc23)cc1	71µM	-
Cc1cc(NC(=O)CCN2CCN(Cc3cccc4ccccc34)CC2)ccc1Br	?	89µM
Cc1ccc(-c2noc(CSc3nnc(C)n3-c3ccc(C)cc3)n2)cc1	?	-
CCOC(=O)C1=C(C)NC(=O)NC1c1cn(-c2ccccc2)nc1-c1ccc(OC(C)C)cc1 (centres undefined)	28µM	-
Cc1ccc([N+](=O)[O-])cc1N=Cc1ccc(C#Cc2ccccc2)cc1	-	-
Cc1cccc(N(CC(=O)N(C)Cc2ccccc2)S(=O)(=O)c2ccccc2)c1C	35µM	-
SMILES	AID inhibitor	UDG counterscr
CCOc1ccc(-n2c(C)nc3cc(C(=O)NCc4ccc(C)cc4)ccc32)cc1	32µM	-
N#CC(C(=O)c1cccs1)C(=O)C1CCCCC1 (centres undefined)	-	-
COc1cccc(-c2cc(C(F)(F)F)nc(NCc3ccc(F)cc3)n2)c1	?	-
COC(=O)c1c(C)[nH]c(C(=O)C(C)OC(=O)c2cccc(Cl)c2Cl)c1C (centres undefined)	-	-
COc1cc2c(=O)c(C(=O)c3ccc(C)c(C)c3)cn(Cc3ccccc3)c2cc1OC	?	-
COc1cccc(C2CC(=O)Nc3ccsc32)c1OC (centres undefined)	-	-
NC(=O)COc1cccc(C2CC(=O)Nc3nc(N4CCCCC4)sc32)c1 (centres undefined)	28µM	-
CN1C(=O)Cc2cc(S(=O)(=O)CCC(=O)N3CCN(c4ccc(Cl)cc4)CC3)ccc21	-	89µM
CC(=O)N1N=C(c2ccc(C)cc2)CC1c1cn(-c2ccccc2)nc1-c1cccs1 (centres undefined)	-	-
CC(=O)N1CCC(NC(=O)c2cc(=O)c3ccccc3o2)CC1	-	-
Cc1nc(C)c(CC(=O)Nc2nnc(C(C)C)s2)c(=O)[nH]1	-	-
COCCn1c(SCc2ccc(C#N)cc2)nnc1-c1ccc(Cl)cc1	-	-
O=C(C1CC1)N(Cc1ccc2c(c1)CN(S(=O)(=O)c1ccccc1F)CCO2)c1ccccc1	?	-
C/C(=N/Nc1ccccc1C(F)(F)F)c1ccc(Cl)cc1Cl	-	-
O=C(NCCCCCO)C1CCN(c2nc(Cl)nc3nc[nH]c23)CC1	-	89µM
COc1ccc(OC)c(/C=C(\C#N)c2nc3ccccc3c(=O)[nH]2)c1	79µM	-
CN(Cc1ccsc1)C(=O)c1ccc(-c2ccccc2)cc1	-	-
COc1ccc(OC)c(-c2noc(CSc3nnc(-c4ccccc4)n3-c3ccccc3)n2)c1	-	-
CC(=O)N1CCc2c(sc3c2c(=O)n(-c2ccccc2Cl)c(=O)n3Cc2cccc(C)c2)C1	35µM	?
COc1cccc(N2CCN(C(=O)CCS(=O)(=O)c3ccc4c(c3)CC(=O)N4C)CC2)c1	-	?
CC(=O)N1CCc2c(sc3c2c(=O)n(Cc2ccccc2)c(=O)n3Cc2ccccc2Cl)C1	22µM	-
